Compound in the assay: Cc1cc(ccc1-c1ccccc1)C(=O)N1CCCN(CC1)C(=O)CCl [compound 10]
Put plainly: probe-labelled cysteine peptide fold change vs DMSO (competition) (log2 fold change); higher = less target engagement (more negative = stronger competition). As to conditions: THP-1, incubation time: 4 h.

The values below come from the supplement of paper PMC12067093, “Discovery and optimisation of a covalent ligand for TRIM25 and its application to targeted protein ubiquitination” (Chemical Science, 2025).

About 21,000 targets were measured; listed, in parts, are those with the largest changes and a random draw of the rest.
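Note: competitive profiling in live THP-1 cells: cysteine peptides tagged with an iodoacetamide desthiobiotin (IA-DTB) probe, intensity after compound treatment relative to DMSO-treated cells.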

Sequence of UniProt O43665 (O43665 whole entry, looked up): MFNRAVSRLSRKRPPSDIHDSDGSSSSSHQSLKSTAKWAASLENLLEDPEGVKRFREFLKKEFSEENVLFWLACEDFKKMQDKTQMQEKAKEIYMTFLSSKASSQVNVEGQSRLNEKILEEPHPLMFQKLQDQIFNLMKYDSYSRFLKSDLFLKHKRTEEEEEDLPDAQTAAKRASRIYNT
Sequence of UniProt Q5T160 (Q5T160 whole entry, looked up): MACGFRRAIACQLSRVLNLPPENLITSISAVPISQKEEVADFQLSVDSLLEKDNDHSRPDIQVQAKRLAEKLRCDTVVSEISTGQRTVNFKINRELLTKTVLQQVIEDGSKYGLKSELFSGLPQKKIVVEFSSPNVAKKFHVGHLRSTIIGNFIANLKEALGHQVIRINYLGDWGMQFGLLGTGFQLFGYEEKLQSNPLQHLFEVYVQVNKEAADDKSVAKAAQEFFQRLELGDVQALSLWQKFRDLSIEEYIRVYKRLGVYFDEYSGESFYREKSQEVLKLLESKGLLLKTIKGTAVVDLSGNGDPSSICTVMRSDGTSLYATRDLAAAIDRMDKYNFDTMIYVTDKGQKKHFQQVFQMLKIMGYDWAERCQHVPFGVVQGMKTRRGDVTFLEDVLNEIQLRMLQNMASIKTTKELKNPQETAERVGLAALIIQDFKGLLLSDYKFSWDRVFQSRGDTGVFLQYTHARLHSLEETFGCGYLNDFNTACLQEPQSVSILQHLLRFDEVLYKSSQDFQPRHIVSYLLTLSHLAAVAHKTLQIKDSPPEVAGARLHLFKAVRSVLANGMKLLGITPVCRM
Sequence of UniProt P49023 (P49023 whole entry, looked up): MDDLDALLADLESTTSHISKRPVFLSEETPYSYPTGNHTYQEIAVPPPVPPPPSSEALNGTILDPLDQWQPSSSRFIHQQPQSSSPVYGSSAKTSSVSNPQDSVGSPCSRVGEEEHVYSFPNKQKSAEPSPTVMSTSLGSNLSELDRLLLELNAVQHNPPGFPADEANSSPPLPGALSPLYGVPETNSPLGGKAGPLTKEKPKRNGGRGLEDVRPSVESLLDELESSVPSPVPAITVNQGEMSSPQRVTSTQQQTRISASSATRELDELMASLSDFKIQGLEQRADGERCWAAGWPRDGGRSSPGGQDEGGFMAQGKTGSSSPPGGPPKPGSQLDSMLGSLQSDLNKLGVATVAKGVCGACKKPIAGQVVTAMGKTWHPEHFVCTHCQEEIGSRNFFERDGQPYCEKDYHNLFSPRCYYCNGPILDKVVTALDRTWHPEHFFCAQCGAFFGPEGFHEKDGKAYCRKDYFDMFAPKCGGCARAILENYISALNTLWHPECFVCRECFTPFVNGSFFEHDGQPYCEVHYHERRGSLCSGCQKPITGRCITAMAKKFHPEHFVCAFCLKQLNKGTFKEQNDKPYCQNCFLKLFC
Sequence of UniProt P62333 (P62333 whole entry, looked up): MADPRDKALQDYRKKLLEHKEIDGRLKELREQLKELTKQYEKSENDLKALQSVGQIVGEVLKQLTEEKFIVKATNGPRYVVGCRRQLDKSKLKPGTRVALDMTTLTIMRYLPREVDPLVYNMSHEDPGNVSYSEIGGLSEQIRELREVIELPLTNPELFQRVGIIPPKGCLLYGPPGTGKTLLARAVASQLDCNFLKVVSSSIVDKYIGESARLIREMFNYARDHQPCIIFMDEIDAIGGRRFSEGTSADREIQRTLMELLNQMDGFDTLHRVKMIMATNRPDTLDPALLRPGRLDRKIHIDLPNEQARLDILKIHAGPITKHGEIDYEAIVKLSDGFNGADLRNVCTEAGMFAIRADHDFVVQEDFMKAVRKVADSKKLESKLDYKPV
Sequence of UniProt P47897 (P47897 whole entry, looked up): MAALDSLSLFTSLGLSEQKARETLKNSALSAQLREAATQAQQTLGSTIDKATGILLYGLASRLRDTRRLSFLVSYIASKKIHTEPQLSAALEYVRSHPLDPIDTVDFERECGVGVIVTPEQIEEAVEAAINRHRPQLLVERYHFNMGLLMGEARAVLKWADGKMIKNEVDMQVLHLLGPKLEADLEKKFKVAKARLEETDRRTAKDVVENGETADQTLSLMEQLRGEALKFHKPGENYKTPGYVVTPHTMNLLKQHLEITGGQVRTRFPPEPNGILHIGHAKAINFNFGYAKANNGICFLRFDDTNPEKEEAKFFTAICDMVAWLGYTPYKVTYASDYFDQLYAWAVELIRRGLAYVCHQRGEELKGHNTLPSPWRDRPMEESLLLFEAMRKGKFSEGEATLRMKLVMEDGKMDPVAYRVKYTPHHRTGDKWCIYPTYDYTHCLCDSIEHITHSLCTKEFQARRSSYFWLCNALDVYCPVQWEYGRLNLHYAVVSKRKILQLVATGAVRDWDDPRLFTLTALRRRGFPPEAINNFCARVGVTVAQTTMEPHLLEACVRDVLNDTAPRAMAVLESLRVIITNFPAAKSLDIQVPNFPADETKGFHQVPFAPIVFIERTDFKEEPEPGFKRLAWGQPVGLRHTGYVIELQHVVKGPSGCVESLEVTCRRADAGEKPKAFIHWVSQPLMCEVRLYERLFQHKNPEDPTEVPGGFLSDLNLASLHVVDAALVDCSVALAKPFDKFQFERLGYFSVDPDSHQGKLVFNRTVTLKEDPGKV
Sequence of UniProt Q06323 (Q06323 whole entry, looked up): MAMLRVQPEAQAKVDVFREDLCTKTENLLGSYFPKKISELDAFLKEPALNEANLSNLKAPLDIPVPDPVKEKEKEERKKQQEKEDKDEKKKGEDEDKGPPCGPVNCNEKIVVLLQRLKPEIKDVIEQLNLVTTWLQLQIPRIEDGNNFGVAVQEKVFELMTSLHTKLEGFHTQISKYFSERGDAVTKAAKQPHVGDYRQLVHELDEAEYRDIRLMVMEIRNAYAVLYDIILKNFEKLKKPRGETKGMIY
Sequence of UniProt Q9UMS4 (Q9UMS4 whole entry, looked up): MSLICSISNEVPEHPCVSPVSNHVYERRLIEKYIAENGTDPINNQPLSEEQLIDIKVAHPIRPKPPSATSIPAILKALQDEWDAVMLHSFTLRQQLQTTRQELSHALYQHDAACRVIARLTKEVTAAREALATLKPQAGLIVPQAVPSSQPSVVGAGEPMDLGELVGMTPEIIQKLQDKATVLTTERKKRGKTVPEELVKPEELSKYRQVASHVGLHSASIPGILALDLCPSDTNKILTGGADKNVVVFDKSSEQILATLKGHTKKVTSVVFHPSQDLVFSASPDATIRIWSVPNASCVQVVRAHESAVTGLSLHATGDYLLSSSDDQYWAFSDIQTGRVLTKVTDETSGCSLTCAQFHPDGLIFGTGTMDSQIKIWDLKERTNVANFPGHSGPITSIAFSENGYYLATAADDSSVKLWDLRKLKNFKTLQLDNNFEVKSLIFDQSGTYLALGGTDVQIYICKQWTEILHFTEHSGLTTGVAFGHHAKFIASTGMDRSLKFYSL
Sequence of UniProt P05771 (P05771 whole entry, looked up): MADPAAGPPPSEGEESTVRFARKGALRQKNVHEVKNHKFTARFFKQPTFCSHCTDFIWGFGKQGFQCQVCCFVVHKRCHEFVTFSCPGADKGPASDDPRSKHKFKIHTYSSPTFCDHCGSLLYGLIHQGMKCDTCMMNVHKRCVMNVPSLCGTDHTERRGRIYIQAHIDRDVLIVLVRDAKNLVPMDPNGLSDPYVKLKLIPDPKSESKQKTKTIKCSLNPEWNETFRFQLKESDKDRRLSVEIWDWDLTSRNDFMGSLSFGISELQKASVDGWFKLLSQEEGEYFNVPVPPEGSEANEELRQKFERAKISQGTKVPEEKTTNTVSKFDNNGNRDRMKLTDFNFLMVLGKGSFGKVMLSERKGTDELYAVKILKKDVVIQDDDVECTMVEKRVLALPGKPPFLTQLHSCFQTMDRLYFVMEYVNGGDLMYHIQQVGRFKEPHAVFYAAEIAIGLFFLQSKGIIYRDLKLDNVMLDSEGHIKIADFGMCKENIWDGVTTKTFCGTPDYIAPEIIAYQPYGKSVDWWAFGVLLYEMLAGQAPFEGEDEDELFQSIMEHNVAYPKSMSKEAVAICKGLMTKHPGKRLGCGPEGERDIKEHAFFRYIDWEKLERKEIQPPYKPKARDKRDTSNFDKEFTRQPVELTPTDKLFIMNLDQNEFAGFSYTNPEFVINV
Sequence of UniProt Q00765 (Q00765 whole entry): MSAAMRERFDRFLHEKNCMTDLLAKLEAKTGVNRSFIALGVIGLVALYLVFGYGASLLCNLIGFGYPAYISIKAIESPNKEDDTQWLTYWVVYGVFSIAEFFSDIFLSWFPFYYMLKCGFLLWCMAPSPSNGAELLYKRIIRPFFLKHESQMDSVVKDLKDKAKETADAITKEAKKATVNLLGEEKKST

For “PXN_P49023_523_ECFTPFVNGSFFEHDGQPYCEVHYHER (UniProt P49023)”, the “probe-labelled cysteine peptide fold change” value is, setting by setting: (10 µM) 0.032; (50 µM) 0.12.

For “RNF114_Q9Y508_64_KPVCGVCR (UniProt Q9Y508)”, the “probe-labelled cysteine peptide fold change” value runs as follows: (10 µM) 0.0642; (50 µM) -0.0371.

In the case of “PRKDC_P78527_1742_FNNYVDCMK (UniProt P78527)”, the “probe-labelled cysteine peptide fold change” value was 0.239 (10 µM) and -0.0715 (50 µM).

Take “PSME4_Q14997_718_QGYTLSCNLLHHLLR (UniProt Q14997)”: the “probe-labelled cysteine peptide fold change” value reads like this: (10 µM) 0.366; (50 µM) 0.173.

With “PRMT1_Q99873_103_DKVVLDVGSGTGILCMFAAK (UniProt Q99873)”, the “probe-labelled cysteine peptide fold change” value was -0.168 (10 µM) and -0.709 (50 µM).

For the target “PTER_Q96BW5_196_VLQATAHAQAQLGCPVIIHPGR (UniProt Q96BW5)”, the “probe-labelled cysteine peptide fold change” value runs as follows: (10 µM) 0.2; (50 µM) 0.329.

With “RHOT2_Q8IXI1_185_QLRPACAQALTR (UniProt Q8IXI1)”, the “probe-labelled cysteine peptide fold change” value (10 µM) was -0.151 and the “probe-labelled cysteine peptide fold change” value (50 µM) was 0.0492.

Turning to “RAD54L2_Q9Y4B4_1143_MAASGSQGPSCESTSNGR (UniProt Q9Y4B4)”, the “probe-labelled cysteine peptide fold change” value is -0.204 (10 µM) and -0.485 (50 µM).

With “RAB33A_Q14088_135_MWIQECNGHAVPPLVPK (UniProt Q14088)”, the “probe-labelled cysteine peptide fold change” value was found to be 0.0206 (10 µM) and 0.0086 (50 µM).

Consider “RLF_Q13129_1494_VCQTADTQGHEHQTTR (UniProt Q13129)”, for which the “probe-labelled cysteine peptide fold change” value is, setting by setting: (10 µM) 0.131; (50 µM) -0.309.

As to “PSME1_Q06323_101_KKGEDEDKGPPCGPVNCNEK (UniProt Q06323)”, the “probe-labelled cysteine peptide fold change” value (10 µM) is -0.428 and the “probe-labelled cysteine peptide fold change” value (50 µM) was -1.54.

As for “RABGEF1_Q9UJ41_359_DLSIEEQSECAQDFYHNVAER (UniProt Q9UJ41)”, the “probe-labelled cysteine peptide fold change” value reads like this: (10 µM) -0.389; (50 µM) -0.123.

On to “RANBP2_P49792_2982_VCANHVITK (UniProt P49792)”, for which the “probe-labelled cysteine peptide fold change” value (10 µM) amounted to 0.0357 and the “probe-labelled cysteine peptide fold change” value (50 µM) turned out to be 0.111.

“RARS2_Q5T160_479_LHSLEETFGCGYLNDFNTACLQEPQSVSILQHLLR (UniProt Q5T160)”: the “probe-labelled cysteine peptide fold change” value (10 µM) was -0.037 and the “probe-labelled cysteine peptide fold change” value (50 µM) is 0.0628.

With “PRKDC_P78527_2093_DPTVHDDVLELEMDELNRHECMAPLTALVK (UniProt P78527)”, the “probe-labelled cysteine peptide fold change” value runs as follows: (10 µM) -0.156; (50 µM) -0.199.

As to “REEP5_Q00765_18_NCMTDLLAK (UniProt Q00765)”, the “probe-labelled cysteine peptide fold change” value is, setting by setting: (10 µM) -0.872; (50 µM) -1.97.

For the target “RECQL4_O94761_814_DGQPAHCHLFLQPQGEDLR (UniProt O94761)”, the “probe-labelled cysteine peptide fold change” value is, setting by setting: (10 µM) -0.0251; (50 µM) -0.0847.

“PRKCB_P05771_132+135_CDTCMMNVHKR (UniProt P05771)”: the “probe-labelled cysteine peptide fold change” value was -0.193 (10 µM) and -0.881 (50 µM).

Turning to “PRKCSH_P14314_39_GVSLTNHHFYDESKPFTCLDGSATIPFDQVNDDYCDCK (UniProt P14314)”, the “probe-labelled cysteine peptide fold change” value by setting is: (10 µM) -0.151; (50 µM) -1.07.

As for “PSMA7_O14818_91_ARVECQSHR (UniProt O14818)”, the “probe-labelled cysteine peptide fold change” value runs as follows: (10 µM) -0.0556; (50 µM) 0.107.

On to “PRKDC_P78527_1364_DLCNTHLMR (UniProt P78527)”, for which the “probe-labelled cysteine peptide fold change” value is -0.0526 (10 µM) and -0.0393 (50 µM).

“RIF1_Q5UIP0_2450_LSCMANSVIK (UniProt Q5UIP0)”: the “probe-labelled cysteine peptide fold change” value was -0.0942 (10 µM) and -0.14 (50 µM).

As for “RGS10_O43665_66_EFSEENVLFWLACEDFK (UniProt O43665)”, the “probe-labelled cysteine peptide fold change” value stood at 0.332 (10 µM) and 0.101 (50 µM).

For the target “PRMT9_Q6P2P2_290_GESANCEK (UniProt Q6P2P2)”, the “probe-labelled cysteine peptide fold change” value was -0.112 (10 µM) and -0.0837 (50 µM).

As for “QARS_P47897_665_GPSGCVESLEVTCR (UniProt P47897)”, the “probe-labelled cysteine peptide fold change” value (10 µM) was -0.11 and the “probe-labelled cysteine peptide fold change” value (50 µM) is 0.446.

“RANBP2_P49792_1749_CIACQCPSK (UniProt P49792)”: the “probe-labelled cysteine peptide fold change” value is 0.0505 (10 µM) and 0.0953 (50 µM).

In the case of “RGPD3_A6NKT7_141_LKEQLLDCEGEDGWNK<|>RGPD8_O14715_141_LKEQLLDCEGEDGWNK<|>RANBP2_P49792_141_LKEQLLDCEGEDGWNK<|>RGPD4_Q7Z3J3_141_LKEQLLDCEGEDGWNK (UniProt Q7Z3J3+P49792+O14715+A6NKT7)”, the “probe-labelled cysteine peptide fold change” value is -0.113 (10 µM) and -0.334 (50 µM).

Take “RANBP2_P49792_1243_ICANHYISPDMK (UniProt P49792)”: the “probe-labelled cysteine peptide fold change” value amounted to 0.0568 (10 µM) and 0.0875 (50 µM).

For the target “PSMC6_P62333_228_DHQPCIIFMDEIDAIGGR (UniProt P62333)”, the “probe-labelled cysteine peptide fold change” value runs as follows: (10 µM) -0.0612; (50 µM) 0.106.

In the case of “PSME4_Q14997_637_CCPEESLK (UniProt Q14997)”, the “probe-labelled cysteine peptide fold change” value was -0.0784 (10 µM) and -0.446 (50 µM).

Consider “RANGAP1_P46060_169_ILAAALTECHRK (UniProt P46060)”, for which the “probe-labelled cysteine peptide fold change” value (10 µM) is -0.159 and the “probe-labelled cysteine peptide fold change” value (50 µM) is -0.379.

Consider “RBM4B_Q9BQ04_107_FEEYGPVIECDIVK<|>RBM4_Q9BWF3_107_FEEYGPVIECDIVK (UniProt Q9BWF3+Q9BQ04)”, for which the “probe-labelled cysteine peptide fold change” value reads like this: (10 µM) 0.566; (50 µM) 0.744.

As for “RABGAP1L_Q5R372_665_NNFEDLHCK (UniProt Q5R372)”, the “probe-labelled cysteine peptide fold change” value came to 0.206 (10 µM) and 0.197 (50 µM).

Consider RET_P07949_987_LMLQCWK (UniProt P07949), for which the “probe-labelled cysteine peptide fold change” value was found to be 0.0807 (10 µM) and 0.122 (50 µM).

“RBBP5_Q15291_100_LVSASTDNIVSQWDVLSGDCDQR (UniProt Q15291)”: the “probe-labelled cysteine peptide fold change” value reads like this: (10 µM) 0.121; (50 µM) 0.0651.

Consider “PRPF19_Q9UMS4_5+16_SLICSISNEVPEHPCVSPVSNHVYER (UniProt Q9UMS4)”, for which the “probe-labelled cysteine peptide fold change” value reads like this: (10 µM) 0.0585; (50 µM) 0.103.
